Screening results from PubChem.
Vaccinia Venus = vaccinia inhibition (Venus reporter) | Vaccinia virus Venus reporter expression, fluorescence | 330,000 compounds, 0.46% hits | Potency, µM (top dose mostly 36.5 µM), for inactives: at the highest dose activity change, negative = inhibition, actives largely listed as inhibitors | AID 720580; calls by dose curve; tested in A549 cells; note: % is set by controls: 0 for no effect and ±100 for the full control effect; nearly all actives have a fitted effect of over 30% in size
NS1 inh = inhibitors of influenza NS1 protein function; Potency, µM (doses to about 46.1 µM), for the others: at the highest dose activity, positive = more growth; AID 2326; 270,000 compounds, 0.4% hits; calls by dose curve; note: actives are rising curves; nearly all actives have a fitted effect of over 50% in size
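Recovery from NS1-induced slow growth read by OD600 in budding yeast switched to galactose assay medium (pH 6.0, -URA) at 1:100 dilution. Compound 23 nl per well; the matching strain lacking NS1 serves as control.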
HCV inhibitor = blocks hepatitis C virus; Huh7.5.1 HCVcc-Cre infection, luciferase reporter, 44 h; Potency, µM (highest dose often 41.8 µM), for the others: at the top dose activity change, negative = inhibition, most hits filed as inhibitors; 340,000 compounds, 3.4% hits; note: % is set by controls: 0 for no effect and ±100 for the full control effect
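Cells seeded at 1,000/well and cultured 4 h, then compounds added followed by HCVcc-Cre virus (~0.5 moi). After 44 h further culture, luciferase substrate was added, plates held 15 min at room temperature, and luminescence read for 15 sec.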
Pf growth 48h = P. falciparum growth inhibition at 48 hours (one generation); P. falciparum luciferase growth in erythrocytes, 48 h; Potency, µM (highest dose often 28.7 µM), inactives show at the top dose activity change, negative = inhibition, hits mostly inhibitors; 310,000 compounds, 5.9% hits; note: % is set by controls: 0 for no effect and ±100 for the full control effect
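Firefly luciferase activity from engineered P. falciparum reports growth; inhibitors lower the luminescent signal. Cultures contained 2% hematocrit erythrocytes at 0.1% final parasitemia.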
Vaccinia mCherry = inhibitors of vaccinia virus infection (mCherry reporter signal) | Potency, µM (doses to about 36.5 µM), without a hit: top-dose activity change, negative = inhibition, usual class: inhibitors | 310,000 compounds, 0.63% hits | Vaccinia virus mCherry reporter infection, fluorescence; calls by dose curve; tested in A549 cells; note: % is set by controls: 0 for no effect and ±100 for the full control effect; nearly all actives have a fitted effect of over 35% in size
Pf growth 96h = P. falciparum growth inhibition at 96 hour, primary screen for plastid delayed-death inhibitors; P. falciparum luciferase reporter growth, 96 h; Potency, µM (series often up to 28.7 µM), for the others: at the top dose activity change, negative = inhibition, actives largely listed as inhibitors; 320,000 compounds, 6.9% hits; note: % is set by controls: 0 for no effect and ±100 for the full control effect
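96 h incubation, 37 C, 5% CO2, of luciferase-reporter P. falciparum-infected RBCs (2% hematocrit, 0.05% parasitemia final) with test compounds; endpoint luminescence.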
An asterisk follows results filed as active; i = inactive; ? = inconclusive; . = no result shown; [ ] = remark or other dose. Only some compounds are listed: those with a hit (about 11% of all), similar ones and a draw of the others. Unless noted, calls come from the whole dose curve; as a rule, active = well fitted inhibition curve with a large enough effect; inconclusive = small, poorly fitted or top-dose-only effect, or another doubt; inactive = no such curve, though single readings can be large or run the other way. Potency is the fitted concentration of half-maximal effect.

SMILES	Vaccinia Venus	NS1 inh	HCV inhibitor	Pf growth 48h	Vaccinia mCherry	Pf growth 96h
CCOc1ccc(/C=N/NC(=S)Nc2c(C)cccc2C)cc1	?	1%	?	.	-12%	2.6µM*
CCOC(=O)N1CCN(C(=S)NC(=O)/C=C/c2ccc(C)cc2)CC1	1%	0%	3%	4%	i	11%
COc1cccc2sc(N(Cc3cccnc3)C(=O)c3ccco3)nc12	-16%	.	.	.	-7%	.
CC(C)n1cnc2c(N(C)c3cccc(Cl)c3)nc(N(CCO)CCO)nc21	?	-10%	?	13µM*	i	9.3µM*
COc1ccc(CC(=O)Nc2nccs2)cc1OC	-9%	-7%	?	?	i	18%
Cc1cc(C)nc(/N=C(\N)Nc2cccc(OCc3ccccc3)c2)n1	.	4%	?	?	.	?
O=C(Cc1c(F)cccc1Cl)Nc1nccs1	-9%	21%	11%	6%	i	15µM*
Nc1ccc(-c2nc3ccc(-c4nc5ccc(N)cc5[nH]4)cc3[nH]2)cc1	-5%	-18%	.	.	-11%	.
Cc1ccc2c(=O)c(C(=O)c3ccc(F)cc3)cn(CC(=O)NCc3ccco3)c2n1	-4%	2%	1%	5%	-12%	?
COc1ccc(Cn2nnnc2C(CC(C)C)N2CCC(C(N)=O)CC2)cc1 (configuration not stated)	-9%	-4%	2%	-10%	i	?
COc1ccc(-c2nc3ccc([N+](=O)[O-])cc3[nH]2)cc1	-26%	0%	-12%	185%	-28%	?
CCN(CC)c1ccc(NC(=O)c2ccc(=O)[nH]c2)cc1S(=O)(=O)Nc1ccccc1OC	-25%	.	22µM*	10µM*	i	6.6µM*
CCN(CC)Cc1ccccc1CNC(=O)c1cccc(S(=O)(=O)Nc2ccc3c(c2)OCO3)c1	.	.	?	9.3µM*	.	?
COc1ccc(CNC(=O)c2cccc(S(=O)(=O)N3CCCCC3)c2)cc1OC	.	.	6.3µM*	?	.	?
CC(C)C[C@H](NC(=O)c1[nH]cnc1C(=O)Nc1ccccc1)C(=O)OC(C)(C)C	?	-2%	-3%	13µM*	-19%	?
COc1ccccc1N1CCN(C2CCCN(Cc3cc(F)cc(F)c3)C2)CC1 (configuration not stated)	.	-3%	-12%	?	.	?
COc1ccc(C(=O)NCCCNC(=O)c2cccnc2)cc1OC	8%	19%	1%	20%	7%	-10%
NCCCCCNC(=O)c1nc[nH]c1C(=O)NCC(=O)OCc1ccccc1	-3%	.	18%	.	-12%	.
O=C(N/C(=C/c1cn(-c2ccccc2)nc1-c1ccccc1)C(=O)N1CCOCC1)c1ccccc1	.	1%	0%	34%	.	-2%
O=C(NCCN1CCOCC1)c1cc(-c2ccc(F)cc2)on1	-18%	-5%	-2%	29%	-21%	0.29µM*
COc1ccc(OC)c(Nc2nc(-c3sc(C)nc3C)cs2)c1	?	-52%	?	15µM*	?	-17%
C[N+](C)(C)Cc1ccccc1	-9%	-5%	1%[8.37 µM]	?	-12%	1µM*
O=C(COc1ccc2ccccc2c1)NC1CC(=O)N(c2ccc(F)cc2)C1 (configuration not stated)	-1%	.	.	.	-4%	.
COc1ccc(CN2CCC(C(=O)Nc3ccc(Oc4cccnc4)cc3)CC2)cc1	-19%	-10%	?	12µM*	?	-10%
Cc1nn(Cc2cccc(C(=O)Nc3ccn(Cc4c(F)c(F)cc(F)c4F)n3)c2)c(C)c1[N+](=O)[O-]	.	12%	?	.	.	13µM*
SMILES	Vaccinia Venus	NS1 inh	HCV inhibitor	Pf growth 48h	Vaccinia mCherry	Pf growth 96h
CCCn1c(N)c(C(=O)CSc2nnc3ccccn23)c(=O)n(C)c1=O	-10%	.	1%	-16%	-15%	?
O=C(Nc1cc(Cl)ccc1-n1cncn1)c1ccccc1OC(F)F	-18%	.	?	28%	-5%	23%
COc1ccccc1Nc1nc(-c2ccc(F)cc2)c2c(n1)-c1ccccc1OC2	-4%	.	.	.	-14%	.
COc1ccc(-c2csc3ncnc(N4CCN(c5ccc(OC)cc5)CC4)c23)cc1	.	-24%	?	?	.	13µM*
Cc1cc(=O)oc2cc(OC(C)C(=O)NCCCN3CCCC3=O)c(Cl)cc12 (configuration not stated)	-8%	-6%	17%	7%	i	?
CN1CCC2(CC1)Nc1nc(SCc3ccc(Cl)cc3)nn1C1=C2CN(C)CC1	-29%	-5%	14µM*	3.3µM*	.	-10%
Cc1ccc(-c2csc(NC(=O)C3CCN(S(=O)(=O)c4cccs4)CC3)n2)cc1	-29%	13%	10µM*	?	?	12µM*
CC(=O)N1c2ccccc2Oc2cc3ccccc3cc21	-8%	-43%	12%	1.9µM*	-9%	?
CC(=O)Nc1nonc1NC(=O)CSc1nc2ccccc2o1	.	-2%	-1%	?	.	13%
CC(C)(C)c1ccc(OCCC(=O)Nc2cccc(S(=O)(=O)N3CCCC3)c2)cc1	?	.	?	10µM*	?	?
CC(=O)NC(NC(=S)Nc1ccc(N=Nc2ccccc2)cc1)C(Cl)(Cl)Cl (configuration not stated)	14µM*	3%	7.1µM*	12µM*	13µM*	183%
COc1ccc(S(=O)(=O)N(CC(=O)NC2CCCC2)c2ccccc2OC)cc1	-13%	-3%	9%	?	-6%	12µM*
